Assay in all cases: log2 ratio of Biotin-Ahx-Ub-VS probe labelling (fragment/DMSO); higher = less target engagement (more negative = stronger competition), active = hit call of the paper (q ≤ 0.05, log2 ratio ≤ -1)
Holding throughout (conditions): compound concentration: 200 uM; treatment time: 3 h

The target of assay [1] is T1, OTUD6B (UniProt Q8N6M0).
T1 sequence (whole entry): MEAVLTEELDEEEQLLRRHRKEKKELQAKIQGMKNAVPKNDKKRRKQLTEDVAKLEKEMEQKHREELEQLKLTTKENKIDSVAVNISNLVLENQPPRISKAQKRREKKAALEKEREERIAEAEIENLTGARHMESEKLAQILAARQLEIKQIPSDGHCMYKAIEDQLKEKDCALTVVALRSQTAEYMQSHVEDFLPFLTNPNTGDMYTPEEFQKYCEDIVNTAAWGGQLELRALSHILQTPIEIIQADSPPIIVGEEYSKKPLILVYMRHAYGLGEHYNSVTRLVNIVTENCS
In short, it runs like this:
(§1)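 HEK293T lysate in Tris/CHAPS/IGEPAL buffer with protease inhibitors (495 µg per sample) was given fragment at 200 µM or vehicle for 3 h, in triplicate. It then received Biotin-Ahx-Ub-VS at 0.5 µM final for 1 h. Labelled DUBs were NeutrAvidin-enriched, digested with LysC and trypsin, and run by diaPASEF LC-MS/MS. Values are average log2 fragment/vehicle ratios by unpaired t-test on global-median-normalised Spectronaut quantities of proteins with ≥2 unique peptides.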

For assay [2], the target named is T2, OTUD7B (UniProt Q6GQQ9).
T2 sequence (whole entry): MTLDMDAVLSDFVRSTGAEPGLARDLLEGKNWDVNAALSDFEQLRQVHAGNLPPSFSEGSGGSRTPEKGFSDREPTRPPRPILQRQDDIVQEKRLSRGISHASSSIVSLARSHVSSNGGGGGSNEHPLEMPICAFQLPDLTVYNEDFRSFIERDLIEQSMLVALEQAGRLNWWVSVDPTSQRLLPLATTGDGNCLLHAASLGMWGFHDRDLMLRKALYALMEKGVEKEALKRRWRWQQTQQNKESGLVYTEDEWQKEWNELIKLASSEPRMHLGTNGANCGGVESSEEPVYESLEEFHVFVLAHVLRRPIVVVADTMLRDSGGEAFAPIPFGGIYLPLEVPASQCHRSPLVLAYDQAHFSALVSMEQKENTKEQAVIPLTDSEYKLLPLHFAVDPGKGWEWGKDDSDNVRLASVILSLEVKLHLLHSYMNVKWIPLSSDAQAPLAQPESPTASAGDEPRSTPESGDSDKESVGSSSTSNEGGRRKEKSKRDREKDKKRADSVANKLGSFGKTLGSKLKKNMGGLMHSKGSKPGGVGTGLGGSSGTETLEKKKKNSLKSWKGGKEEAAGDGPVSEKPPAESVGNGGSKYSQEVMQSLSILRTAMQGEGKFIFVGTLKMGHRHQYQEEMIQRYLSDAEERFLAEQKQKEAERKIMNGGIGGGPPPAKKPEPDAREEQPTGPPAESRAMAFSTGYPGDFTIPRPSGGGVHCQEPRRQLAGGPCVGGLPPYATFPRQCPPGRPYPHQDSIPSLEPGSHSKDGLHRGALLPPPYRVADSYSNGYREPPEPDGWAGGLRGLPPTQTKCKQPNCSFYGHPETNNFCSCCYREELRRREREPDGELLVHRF
In short, it runs like this: as §1

In assay [3] the target is PRPF8 (UniProt Q6P2Q9). In short, it runs like this:
as §1

Assay [4] concerns the target T3, PSMD7 (UniProt P51665).
T3 sequence (whole entry): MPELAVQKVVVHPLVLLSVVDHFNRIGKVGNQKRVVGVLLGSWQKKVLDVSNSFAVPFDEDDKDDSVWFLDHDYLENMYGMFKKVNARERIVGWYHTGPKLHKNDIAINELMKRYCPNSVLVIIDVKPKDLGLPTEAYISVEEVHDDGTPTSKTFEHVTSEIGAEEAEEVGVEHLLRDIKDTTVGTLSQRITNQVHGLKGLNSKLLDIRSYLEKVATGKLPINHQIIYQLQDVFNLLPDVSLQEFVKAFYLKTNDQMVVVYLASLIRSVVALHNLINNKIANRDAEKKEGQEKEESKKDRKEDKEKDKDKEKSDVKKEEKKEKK
In outline: as §1

Assay [5] addresses UCHL1 (UniProt P09936). In outline: as §1
The target in assay [6] is T4, UCHL3 (UniProt P15374).
T4 sequence (whole entry): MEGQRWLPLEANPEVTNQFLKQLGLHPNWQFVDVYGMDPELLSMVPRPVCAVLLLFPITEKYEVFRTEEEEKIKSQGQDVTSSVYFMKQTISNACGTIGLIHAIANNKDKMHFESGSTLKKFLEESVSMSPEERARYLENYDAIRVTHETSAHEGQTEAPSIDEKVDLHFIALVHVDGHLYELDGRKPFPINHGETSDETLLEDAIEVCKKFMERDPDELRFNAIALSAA
In short, it runs like this:
as §1

Assay [7] has as its target T5, UCHL5 (UniProt Q9Y5K5).
T5 sequence (whole entry): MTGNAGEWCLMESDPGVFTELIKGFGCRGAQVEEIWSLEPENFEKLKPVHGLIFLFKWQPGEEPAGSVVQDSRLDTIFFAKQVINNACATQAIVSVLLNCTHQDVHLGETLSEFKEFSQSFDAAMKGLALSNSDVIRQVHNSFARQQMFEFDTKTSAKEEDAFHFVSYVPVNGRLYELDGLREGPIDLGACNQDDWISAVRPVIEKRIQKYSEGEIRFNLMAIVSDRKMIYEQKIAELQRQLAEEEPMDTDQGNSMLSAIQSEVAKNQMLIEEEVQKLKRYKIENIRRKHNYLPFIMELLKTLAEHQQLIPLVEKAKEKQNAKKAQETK
In short, it runs like this:
as §1

Assay [8] concerns the target USP10 (UniProt Q14694). In short, it runs like this: as §1
Assay [9] deals with T6, USP15 (UniProt Q9Y4E8).
T6 sequence (whole entry): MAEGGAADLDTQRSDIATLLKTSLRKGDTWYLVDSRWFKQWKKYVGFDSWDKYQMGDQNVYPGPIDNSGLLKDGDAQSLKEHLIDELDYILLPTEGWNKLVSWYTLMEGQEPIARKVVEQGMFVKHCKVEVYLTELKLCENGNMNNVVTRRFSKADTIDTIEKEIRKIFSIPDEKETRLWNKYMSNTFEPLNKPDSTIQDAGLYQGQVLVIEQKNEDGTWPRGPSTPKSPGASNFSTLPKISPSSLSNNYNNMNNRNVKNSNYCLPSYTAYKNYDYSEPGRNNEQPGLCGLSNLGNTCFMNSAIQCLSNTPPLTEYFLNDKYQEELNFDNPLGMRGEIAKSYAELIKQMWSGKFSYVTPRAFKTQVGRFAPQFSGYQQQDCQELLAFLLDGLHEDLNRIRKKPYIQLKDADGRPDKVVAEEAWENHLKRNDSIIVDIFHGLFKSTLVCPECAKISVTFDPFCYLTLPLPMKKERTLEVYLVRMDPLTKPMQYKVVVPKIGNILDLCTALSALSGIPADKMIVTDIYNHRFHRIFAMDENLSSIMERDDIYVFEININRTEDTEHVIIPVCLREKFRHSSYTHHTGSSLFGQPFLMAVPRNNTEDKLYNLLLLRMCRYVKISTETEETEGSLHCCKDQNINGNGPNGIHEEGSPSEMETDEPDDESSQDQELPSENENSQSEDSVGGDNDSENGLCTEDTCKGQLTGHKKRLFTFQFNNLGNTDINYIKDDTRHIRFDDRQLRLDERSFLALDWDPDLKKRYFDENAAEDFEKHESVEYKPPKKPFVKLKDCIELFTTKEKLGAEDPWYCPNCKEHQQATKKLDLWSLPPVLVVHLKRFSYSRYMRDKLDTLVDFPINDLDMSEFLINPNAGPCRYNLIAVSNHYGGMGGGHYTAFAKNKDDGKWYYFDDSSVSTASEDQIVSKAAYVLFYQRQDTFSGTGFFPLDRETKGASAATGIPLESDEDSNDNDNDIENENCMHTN
In outline:
as §1

The target of assay [10] is USP16 (UniProt Q9Y5T5). In outline: as §1

Unmarked numbers belong to inactive results.

Sequence of USP10 (Q14694 whole entry): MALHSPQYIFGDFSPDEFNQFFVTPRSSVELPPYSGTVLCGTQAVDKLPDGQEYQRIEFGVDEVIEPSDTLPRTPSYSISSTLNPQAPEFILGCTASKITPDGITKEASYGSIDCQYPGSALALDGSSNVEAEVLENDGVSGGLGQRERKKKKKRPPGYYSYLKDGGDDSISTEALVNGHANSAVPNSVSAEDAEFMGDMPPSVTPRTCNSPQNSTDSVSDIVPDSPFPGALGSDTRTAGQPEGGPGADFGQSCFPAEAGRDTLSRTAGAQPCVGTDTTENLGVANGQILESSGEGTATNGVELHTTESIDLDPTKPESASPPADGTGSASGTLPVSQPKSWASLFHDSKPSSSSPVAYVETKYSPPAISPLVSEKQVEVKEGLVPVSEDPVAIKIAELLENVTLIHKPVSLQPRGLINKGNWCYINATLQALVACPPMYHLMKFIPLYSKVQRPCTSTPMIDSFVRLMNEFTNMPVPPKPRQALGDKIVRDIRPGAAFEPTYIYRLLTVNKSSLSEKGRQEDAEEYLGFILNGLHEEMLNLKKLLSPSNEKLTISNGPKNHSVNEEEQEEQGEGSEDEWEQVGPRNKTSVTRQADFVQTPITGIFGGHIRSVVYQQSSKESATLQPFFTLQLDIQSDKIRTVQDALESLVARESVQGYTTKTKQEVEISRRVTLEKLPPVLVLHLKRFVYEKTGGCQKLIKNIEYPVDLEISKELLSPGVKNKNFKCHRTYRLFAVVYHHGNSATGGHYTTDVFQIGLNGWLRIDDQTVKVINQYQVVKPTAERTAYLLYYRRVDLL
Sequence of UCHL1 (P09936 whole entry, looked up): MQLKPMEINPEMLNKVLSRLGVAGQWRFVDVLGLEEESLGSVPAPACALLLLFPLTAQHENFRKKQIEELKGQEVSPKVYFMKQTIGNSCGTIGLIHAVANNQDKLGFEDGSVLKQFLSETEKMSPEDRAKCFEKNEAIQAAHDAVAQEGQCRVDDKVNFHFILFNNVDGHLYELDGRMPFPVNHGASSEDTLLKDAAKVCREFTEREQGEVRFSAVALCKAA
Sequence of USP16 (Q9Y5T5 whole entry, looked up): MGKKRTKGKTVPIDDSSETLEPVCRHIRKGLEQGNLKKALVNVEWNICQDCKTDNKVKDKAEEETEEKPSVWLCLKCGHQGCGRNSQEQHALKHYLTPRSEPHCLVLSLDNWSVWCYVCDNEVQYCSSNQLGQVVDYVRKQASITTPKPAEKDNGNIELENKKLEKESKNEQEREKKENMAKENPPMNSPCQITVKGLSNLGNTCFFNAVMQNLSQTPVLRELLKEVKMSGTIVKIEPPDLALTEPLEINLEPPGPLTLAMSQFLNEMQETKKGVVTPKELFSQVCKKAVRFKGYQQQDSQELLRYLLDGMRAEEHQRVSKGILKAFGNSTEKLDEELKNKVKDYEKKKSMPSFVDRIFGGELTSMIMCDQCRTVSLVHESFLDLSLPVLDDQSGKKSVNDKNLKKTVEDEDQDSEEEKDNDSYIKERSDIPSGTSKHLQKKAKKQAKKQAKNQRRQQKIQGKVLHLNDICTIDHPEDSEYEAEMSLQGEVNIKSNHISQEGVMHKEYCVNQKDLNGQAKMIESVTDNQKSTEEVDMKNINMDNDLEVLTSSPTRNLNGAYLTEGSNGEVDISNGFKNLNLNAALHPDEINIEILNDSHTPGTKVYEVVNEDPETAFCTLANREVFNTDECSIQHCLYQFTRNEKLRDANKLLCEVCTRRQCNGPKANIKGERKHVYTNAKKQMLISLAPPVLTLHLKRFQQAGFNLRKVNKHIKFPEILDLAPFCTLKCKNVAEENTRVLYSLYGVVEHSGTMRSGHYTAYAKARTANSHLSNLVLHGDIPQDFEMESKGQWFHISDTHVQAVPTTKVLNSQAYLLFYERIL

With `O=C(CCl)N1CCC2(CCC(O)CC2)CC1`, the “log2 ratio of Biotin-Ahx-Ub-VS probe labelling” value in assay [1] is -0.306; in assay [2], -0.236; in assay [3] it was -0.102; in assay [4], -0.109; in assay [5], -1.76 (active); in [6], 0.404. In addition, the “log2 ratio of Biotin-Ahx-Ub-VS probe labelling” value is -0.157 in assay [7], -0.17 in assay [8], -0.243 in assay [9] and 0.0341 in assay [10].

Source of the values: the supplement of paper PMC11732987, “Enantioselective OTUD7B fragment discovery through chemoproteomics screening and high-throughput optimisation” (Communications Chemistry, 2025).
